Data from PubChem BioAssay (EPA / NIEHS).
Calls of active or inactive are those of the source. The calls were made as follows: active = hit-call score of the fitted dose curve at least 0.9, where 1 is the maximum; inactive = score below 0.9.

read-out: matrix metalloproteinase-10 (MMP10), MMP10 (gene 4319); test: LTEA_HepaRG_MMP10: Life Technologies and Expression Analysis (LTEA) Assay for matrix metalloproteinase-10 (MMP10) using HepaRG (AID 2283517); settings: mRNA level, 48 h; actives raise or lower the signal
Summary of the method: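 Differentiated HepaRG cells in serum-free induction medium exposed 48 h in duplicate to 8-point half-log series up to 100 uM in 0.5% DMSO. mRNA quantified by qRT-PCR, normalised to ACTB, GAPDH, POLR2A; bidirectional fit versus DMSO.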

SMILES | outcome | AC50
CC1=CC(=O)CC(C)(C)C1 | inactive | 
CC(C)CCO | inactive | 
O=C(O)CCN(C1(C(=O)NO)CCCC1)S(=O)(=O)c1ccc(Oc2ccc(F)cc2)cc1 | inactive | 
COC(=O)c1ccccc1O | inactive | 
CC(=O)OCCC(C)C | inactive | 
Clc1nc(Cl)c(Cl)c(Cl)c1Cl | inactive | 
Cc1ccc(S(=O)(=O)O)cc1C | inactive | 
CCOCCOCCOCCO | inactive | 
COC(=O)c1c(Cl)c(Cl)c(C(=O)OC)c(Cl)c1Cl | inactive | 
CC1(C)C(=O)N(Br)C(=O)N1Br | inactive | 
COC(=O)CC(=O)OC | inactive | 
CC[C@H]1CC[C@H](NCc2cc3c(cc2OC)[C@H]2C[C@H]2C(=O)N3C)[C@H](c2ccccc2)N1 | inactive | 
CC(O)CN(CCN(CC(C)O)CC(C)O)CC(C)O (configuration not stated) | inactive | 
O=C1CCC(N2C(=O)c3ccccc3C2=O)C(=O)N1 (configuration not stated) | inactive | 
O=P(OC(CCl)CCl)(OC(CCl)CCl)OC(CCl)CCl | inactive | 
COc1cccc(-c2ccc(/C=C\CN3CCCCCC3)cc2Cl)c1 |  | 71.3 µM (active)
O=C1CCCCCN1 | inactive | 
CCOCCO | inactive | 
CCN(C(=O)c1cc(C)cc(OC[C@H](C)Nc2ccncc2)c1)C(C)C |  | 33.8 µM (active)
CCCCC(CC)COC(=O)c1ccc(C(=O)OCC(CC)CCCC)cc1 (configuration not stated) | inactive | 
CNS(=O)(=O)c1cc(C(=O)N2CCC(CCN3C4CCC3CC(n3c(C)nc5ccccc53)C4)(c3cccc(F)c3)CC2)c(Cl)cc1F (configuration not stated) | inactive | 
CCCCCCc1ccc(O)cc1O | inactive | 
COCCOCCOCCOC | inactive | 
CC[C@H](C)C(=O)O[C@H]1C[C@@H](C)C=C2C=C[C@H](C)[C@H](CC[C@@H]3C[C@@H](O)CC(=O)O3)[C@H]21 | inactive | 
C=CC(=C)CCC=C(C)C | inactive | 
C1=CCCC=CCCC=CCC1 | inactive | 
CC(C)=CCCC(C)=CC=O | inactive | 
Cn1cnc([N+](=O)[O-])c1Sc1ncnc2nc[nH]c12 | inactive | 
CC(C)CC(C)(O)C#CC(C)(O)CC(C)C (configuration not stated) | inactive | 

read-out: MYC, MYC (gene 4609); test: LTEA_HepaRG_MYC: Life Technologies and Expression Analysis (LTEA) Assay for MYC using HepaRG (AID 2283518); settings: mRNA level, 48 h; actives raise or lower the signal
Summary of the method: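 HepaRG, ~100,000 cells/well, collagen I; 48 h plating; serum-free induction medium; 48 h dosing, duplicate, 100 uM top, half-log, 0.5% DMSO; total RNA → qRT-PCR MYC; gain/loss fit vs DMSO.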

SMILES | outcome | AC50
CC1=CC(=O)CC(C)(C)C1 | inactive | 
CC(C)CCO | inactive | 
O=C(O)CCN(C1(C(=O)NO)CCCC1)S(=O)(=O)c1ccc(Oc2ccc(F)cc2)cc1 | inactive | 
COC(=O)c1ccccc1O | inactive | 
CC(=O)OCCC(C)C | inactive | 
Clc1nc(Cl)c(Cl)c(Cl)c1Cl | inactive | 
Cc1ccc(S(=O)(=O)O)cc1C | inactive | 
CCOCCOCCOCCO | inactive | 
COC(=O)c1c(Cl)c(Cl)c(C(=O)OC)c(Cl)c1Cl | inactive | 
CC1(C)C(=O)N(Br)C(=O)N1Br | inactive | 
COC(=O)CC(=O)OC | inactive | 
CC[C@H]1CC[C@H](NCc2cc3c(cc2OC)[C@H]2C[C@H]2C(=O)N3C)[C@H](c2ccccc2)N1 | inactive | 
CC(O)CN(CCN(CC(C)O)CC(C)O)CC(C)O (configuration not stated) | inactive | 
O=C1CCC(N2C(=O)c3ccccc3C2=O)C(=O)N1 (configuration not stated) | inactive | 
O=P(OC(CCl)CCl)(OC(CCl)CCl)OC(CCl)CCl |  | 82.9 µM (active)
COc1cccc(-c2ccc(/C=C\CN3CCCCCC3)cc2Cl)c1 |  | 81.1 µM (active)
O=C1CCCCCN1 | inactive | 
CCOCCO | inactive | 
CCN(C(=O)c1cc(C)cc(OC[C@H](C)Nc2ccncc2)c1)C(C)C | inactive | 
CCCCC(CC)COC(=O)c1ccc(C(=O)OCC(CC)CCCC)cc1 (configuration not stated) | inactive | 
CNS(=O)(=O)c1cc(C(=O)N2CCC(CCN3C4CCC3CC(n3c(C)nc5ccccc53)C4)(c3cccc(F)c3)CC2)c(Cl)cc1F (configuration not stated) |  | 26.1 µM (active)
CCCCCCc1ccc(O)cc1O | inactive | 
COCCOCCOCCOC | inactive | 
CC[C@H](C)C(=O)O[C@H]1C[C@@H](C)C=C2C=C[C@H](C)[C@H](CC[C@@H]3C[C@@H](O)CC(=O)O3)[C@H]21 | inactive | 
C=CC(=C)CCC=C(C)C | inactive | 
C1=CCCC=CCCC=CCC1 | inactive | 
CC(C)=CCCC(C)=CC=O | inactive | 
Cn1cnc([N+](=O)[O-])c1Sc1ncnc2nc[nH]c12 |  | 6.38 µM (active)
CC(C)CC(C)(O)C#CC(C)(O)CC(C)C (configuration not stated) | inactive | 

read-out: matrix metalloproteinase-3 (MMP3), MMP3 (gene 4314); test: LTEA_HepaRG_MMP3: Life Technologies and Expression Analysis (LTEA) Assay for matrix metalloproteinase-3 (MMP3) using HepaRG (AID 2283519); settings: mRNA level, 48 h; actives raise or lower the signal
Summary of the method: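 HepaRG cells (~100,000/well) in serum-free induction medium were dosed in duplicate for 48 h with an 8-point half-log series from 100 uM, 0.5% DMSO. MMP3 mRNA was quantified by Fluidigm TaqMan qRT-PCR, normalized to three housekeeping genes.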

SMILES | outcome | AC50
CC1=CC(=O)CC(C)(C)C1 | inactive | 
CC(C)CCO | inactive | 
O=C(O)CCN(C1(C(=O)NO)CCCC1)S(=O)(=O)c1ccc(Oc2ccc(F)cc2)cc1 | inactive | 
COC(=O)c1ccccc1O | inactive | 
CC(=O)OCCC(C)C | inactive | 
Clc1nc(Cl)c(Cl)c(Cl)c1Cl | inactive | 
Cc1ccc(S(=O)(=O)O)cc1C | inactive | 
CCOCCOCCOCCO | inactive | 
COC(=O)c1c(Cl)c(Cl)c(C(=O)OC)c(Cl)c1Cl | inactive | 
CC1(C)C(=O)N(Br)C(=O)N1Br | inactive | 
COC(=O)CC(=O)OC | inactive | 
CC[C@H]1CC[C@H](NCc2cc3c(cc2OC)[C@H]2C[C@H]2C(=O)N3C)[C@H](c2ccccc2)N1 | inactive | 
CC(O)CN(CCN(CC(C)O)CC(C)O)CC(C)O (configuration not stated) | inactive | 
O=C1CCC(N2C(=O)c3ccccc3C2=O)C(=O)N1 (configuration not stated) | inactive | 
O=P(OC(CCl)CCl)(OC(CCl)CCl)OC(CCl)CCl |  | 23.3 µM (active)
COc1cccc(-c2ccc(/C=C\CN3CCCCCC3)cc2Cl)c1 |  | 69.3 µM (active)
O=C1CCCCCN1 | inactive | 
CCOCCO | inactive | 
CCN(C(=O)c1cc(C)cc(OC[C@H](C)Nc2ccncc2)c1)C(C)C | inactive | 
CCCCC(CC)COC(=O)c1ccc(C(=O)OCC(CC)CCCC)cc1 (configuration not stated) | inactive | 
CNS(=O)(=O)c1cc(C(=O)N2CCC(CCN3C4CCC3CC(n3c(C)nc5ccccc53)C4)(c3cccc(F)c3)CC2)c(Cl)cc1F (configuration not stated) | inactive | 
CCCCCCc1ccc(O)cc1O | inactive | 
COCCOCCOCCOC | inactive | 
CC[C@H](C)C(=O)O[C@H]1C[C@@H](C)C=C2C=C[C@H](C)[C@H](CC[C@@H]3C[C@@H](O)CC(=O)O3)[C@H]21 | inactive | 
C=CC(=C)CCC=C(C)C | inactive | 
C1=CCCC=CCCC=CCC1 | inactive | 
CC(C)=CCCC(C)=CC=O | inactive | 
Cn1cnc([N+](=O)[O-])c1Sc1ncnc2nc[nH]c12 |  | 1.9 µM (active)
CC(C)CC(C)(O)C#CC(C)(O)CC(C)C (configuration not stated) | inactive | 
